Experimental findings from PubChem BioAssay (NCI) are described below.

Test systems include SR leukemia; RPMI-8226 leukemia; OVCAR-8 ovarian; OVCAR-5 ovarian; OVCAR-4 ovarian; SK-OV-3 ovarian; IGROV1 ovarian; OVCAR-3 ovarian; HS 578T breast; NCI/ADR-RES ovarian.
Holding throughout (experiment): NCI-60 one-dose screen, 48 h (100 = growth as untreated, 0 = no growth, -100 = all killed)
What all share (details): 10 µM unless noted

Each structure is given as a SMILES string. This is part of a sample that, as a whole, favours compounds with a hit. Of some 83,000 tested, about 20% had one in any assay.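 How to read the values: 0–100, growth inhibition (40 = 60% inhibited); 0, no net growth; -100 to 0, cell death (-40 = 40% of starting cells died; -100 = all dead).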 Values without a mark were called inactive. Activity calls are given as the source filed them. The calls were made as follows: active = growth percent below 10; inactive = the rest.

Consider `CCCCCCCCCc1ccc(OC(C)=O)cc1`, for which the growth in the assay on SR leukemia was 102%; in the assay with RPMI-8226 leukemia it was 91.8%; in the assay on OVCAR-8 ovarian it was 101%; with OVCAR-5 ovarian, 105%; in the assay with OVCAR-4 ovarian, 107%; with SK-OV-3 ovarian it was 119%. The growth in the assay with IGROV1 ovarian was 111%; with OVCAR-3 ovarian it was 108%; in the assay on HS 578T breast, 96.3%; in the assay with NCI/ADR-RES ovarian it was 119%.
`CSc1nc2[nH]ncc2c(=O)[nH]1`: the growth is 95% in the assay on SR leukemia; 119% with RPMI-8226 leukemia; 106% in the assay on OVCAR-8 ovarian; 97.7% in the assay with OVCAR-5 ovarian; 123% in the assay on OVCAR-4 ovarian; 107% in the assay on SK-OV-3 ovarian. Besides, the growth was 112% with IGROV1 ovarian, 97.3% in the assay with OVCAR-3 ovarian, 92% with HS 578T breast and 99.1% with NCI/ADR-RES ovarian.
Take `Cc1ccc(S(=O)(=O)NC(=O)NCCSSCCNC(=O)NS(=O)(=O)c2ccc(C)cc2)cc1`: the growth in the assay on SR leukemia is 107%; with RPMI-8226 leukemia, 99.8%; in the assay on OVCAR-8 ovarian, 106%; in the assay with OVCAR-5 ovarian, 93.6%; in the assay on OVCAR-4 ovarian it was 112%; with SK-OV-3 ovarian, 116%. Further, the growth with IGROV1 ovarian was 101%; in the assay with OVCAR-3 ovarian, 109%; in the assay on HS 578T breast it was 97.5%; in the assay on NCI/ADR-RES ovarian, 111%.
For `CC(C)(C)CC1(C)NC(=O)NC1=O` (stereo not given), the growth in the assay on SR leukemia is 134%; in the assay on RPMI-8226 leukemia, 73.3%; with OVCAR-8 ovarian it was 109%; with OVCAR-5 ovarian, 89.1%; with OVCAR-4 ovarian, 106%; in the assay on SK-OV-3 ovarian it was 115%. The growth in the assay on IGROV1 ovarian was 125%; with OVCAR-3 ovarian it was 120%; with HS 578T breast, 105%; in the assay on NCI/ADR-RES ovarian, 99.7%.
As for `O=S(=O)(c1ccc(NC(=S)NCc2cccnc2)cc1)N1CCCCC1`, the growth in the assay with SR leukemia was 49.1%; in the assay with RPMI-8226 leukemia it was 36.2%; with OVCAR-8 ovarian it was 110%; with OVCAR-5 ovarian, 59.8%; in the assay with OVCAR-4 ovarian it was 95.6%; with SK-OV-3 ovarian, 79.3%. In addition, the growth was 62% with IGROV1 ovarian, 82.3% in the assay with OVCAR-3 ovarian, 70.3% with HS 578T breast and 63.4% with NCI/ADR-RES ovarian.
Regarding `CC(c1ccccc1)N(C)C` (stereo not given), the growth in the assay on SR leukemia was 67.3%; in the assay with RPMI-8226 leukemia, 155%; with OVCAR-8 ovarian it was 117%; in the assay with OVCAR-5 ovarian, 92.8%; in the assay on OVCAR-4 ovarian, 77.3%; in the assay with SK-OV-3 ovarian, 103%. Moreover, the growth in the assay with IGROV1 ovarian was 152%; in the assay with OVCAR-3 ovarian, 120%; with HS 578T breast, 153%; with NCI/ADR-RES ovarian it was 105%.
For the molecule `COc1cc(N)c2ncccc2c1Cl`, the growth with SR leukemia is 91.3%; with RPMI-8226 leukemia, 83.9%; in the assay with OVCAR-8 ovarian, 103%; with OVCAR-5 ovarian it was 90.2%; in the assay on OVCAR-4 ovarian, 128%; with SK-OV-3 ovarian, 105%. Moreover, the growth is 117% with IGROV1 ovarian, 118% with OVCAR-3 ovarian, 130% in the assay on HS 578T breast and 112% in the assay on NCI/ADR-RES ovarian.
Take `COc1cccc(C(=O)NNC(=O)c2cccc3ccccc23)c1`: the growth in the assay on SR leukemia is 113%; in the assay with RPMI-8226 leukemia it was 105%; in the assay on OVCAR-8 ovarian it was 105%; in the assay on OVCAR-5 ovarian, 125%; with OVCAR-4 ovarian it was 109%; in the assay with SK-OV-3 ovarian it was 100%. The growth in the assay on IGROV1 ovarian was 131%; with OVCAR-3 ovarian, 121%; with HS 578T breast it was 114%; in the assay on NCI/ADR-RES ovarian it was 107%.
With `Cc1cc(Cl)cc(Cc2cc(Cl)cc(C)c2O)c1O`, the growth is 1.17% (active) in the assay with SR leukemia; -22.8% (active) with RPMI-8226 leukemia; 48.2% in the assay with OVCAR-8 ovarian; 69% with OVCAR-5 ovarian; 22.2% in the assay with OVCAR-4 ovarian; 51.5% in the assay on SK-OV-3 ovarian. The growth in the assay on IGROV1 ovarian was 33.1%; with OVCAR-3 ovarian, -2.69% (active); in the assay with HS 578T breast it was 4.77% (active); in the assay on NCI/ADR-RES ovarian, -10.7% (active).
`c1ccc2c(NCCCN3CCN(CCCNc4c5ccccc5nc5ccccc45)CC3)c3ccccc3nc2c1`: the growth in the assay with SR leukemia is -3.4% [100 µM] (active); in the assay with RPMI-8226 leukemia it was -9.92% [100 µM] (active); in the assay on OVCAR-8 ovarian, -37.8% [100 µM] (active); in the assay with OVCAR-5 ovarian, -31.3% [100 µM] (active); in the assay on OVCAR-4 ovarian, -48.8% [100 µM] (active); in the assay with SK-OV-3 ovarian it was -28.4% [100 µM] (active). The growth with IGROV1 ovarian is -31.6% [100 µM] (active); in the assay on OVCAR-3 ovarian, -34.4% [100 µM] (active); in the assay on HS 578T breast, -19.1% [100 µM] (active); with NCI/ADR-RES ovarian, 35.7% [100 µM].
Regarding `CC(=O)NC(O)C(Cl)Cl` (stereo not given), the growth is 97.2% in the assay on SR leukemia; 95.8% in the assay on RPMI-8226 leukemia; 96.4% with OVCAR-8 ovarian; 97.2% in the assay with OVCAR-5 ovarian; 97.5% with OVCAR-4 ovarian; -22.9% (active) in the assay on SK-OV-3 ovarian. Moreover, the growth is 107% with IGROV1 ovarian, 74.5% in the assay on OVCAR-3 ovarian, 107% with HS 578T breast and 98.5% in the assay on NCI/ADR-RES ovarian.
As for `O=C(NCc1ccco1)Nc1cccc2c(NC(=O)NCc3ccco3)cccc12`, the growth was 69.4% [100 µM] in the assay with SR leukemia; 33.9% [100 µM] in the assay on RPMI-8226 leukemia; -73.4% [100 µM] (active) in the assay with OVCAR-8 ovarian; 66.4% [100 µM] in the assay on OVCAR-5 ovarian; 92.3% [100 µM] in the assay with OVCAR-4 ovarian; 111% [100 µM] in the assay with SK-OV-3 ovarian. In addition, the growth is 66.3% [100 µM] in the assay with IGROV1 ovarian, 97.5% [100 µM] with OVCAR-3 ovarian, 88.2% [100 µM] with HS 578T breast and 103% [100 µM] in the assay on NCI/ADR-RES ovarian.
Regarding `COc1cc(C(=O)O)c(O)c(C(C)(C)C)c1`, the growth in the assay on SR leukemia is 119%; with RPMI-8226 leukemia it was 106%; in the assay with OVCAR-8 ovarian it was 104%; in the assay on OVCAR-5 ovarian, 99.2%; with OVCAR-4 ovarian, 109%; in the assay on SK-OV-3 ovarian, 103%. For the same molecule, the growth is 107% in the assay on IGROV1 ovarian, 104% in the assay on OVCAR-3 ovarian, 105% in the assay on HS 578T breast and 106% in the assay on NCI/ADR-RES ovarian.
With `Cc1ccc(N)c(S(=O)(=O)O)c1`, the growth in the assay with SR leukemia was 79%; in the assay on RPMI-8226 leukemia, 90.2%; in the assay with OVCAR-8 ovarian, 103%; in the assay with OVCAR-5 ovarian, 89%; in the assay on OVCAR-4 ovarian it was 83.7%; with SK-OV-3 ovarian it was 103%. The growth was 206% in the assay with IGROV1 ovarian, 106% in the assay with OVCAR-3 ovarian, 113% in the assay on HS 578T breast and 94.5% in the assay with NCI/ADR-RES ovarian.
